Test results from PubChem BioAssay (Tox21).
Results filed as inconclusive are left out. Where a call stands in place of a potency, no number is given. Some structures have more than one record in an assay (separate samples or runs), and their calls can disagree. Activity calls are given as the source filed them. Calls come from the whole dose curve; as a rule, active = well fitted cell-killing curve with a large enough effect in the repeat runs; inconclusive = weak or mixed curves, or effect the other way; inactive = no such curve, though single readings can be large or run the other way.

assay: qHTS assay to identify small molecule agonists of the farnesoid-X-receptor (FXR) signaling pathway - cell viability counter screen (AID 743218); conditions: FXR-bla HEK293T viability, CellTiter-Glo luminescence, 16 h; series mostly up to 62.6 µM; note: nearly all actives have a fitted effect of over 45% in size
Excerpt: U.S. Tox21 Program National Center for Advancing Translational Sciences [NCATS] NIH Chemical Genomics Center [NCGC] U.S. Environmental Protection Agency [EPA] National Institutes of Environmental Health Sciences [NIEHS] National Toxicology Program [NTP] U.S. Food and Drug Administration [FDA] Tox21 Assay Overview: The farnesoid-X-receptor (FXR), a nuclear hormone receptor, is highly expressed in liver, intestine, kidney and adrenal cortex. Natural ligands of FXR are the bile acids (Cholic acid, Chenodeoxy cholic acid etc). FXR is an important regulator of diverse metabolic pathways, including the bile acid homeostasis, lipid and glucose metabolisms. FXR regulates the expression of target genes by binding either as a monomer or as a heterodimer with the retinoid X receptor (RXR). Numerous studies have reported that FXR exerts protective function during cholestasis, diabetes, liver regeneration, and cancer. To identify compounds that activate FXR signaling, GeneBLAzer FXR-UAS-bla HEK 293T cell line (Invitrogen, Carlsbad, CA) containing a beta-lactamase reporter gene under the control of a UAS response element was used to screen the Tox21 10K compound library. The cytotoxicity of the Tox21 compound library against the FXR-bla cell line was tested in parallel by measuring the cell viability using CellTiter-Glo assay in the same wells.
Tox21 Assay Protocol Summary: FXR-bla cells were dispensed at 5000 cells/5uL/well in 1536-well black wall/clear bottom plates using a Multidrop Combi (Thermo Fisher Scientific, Waltham, MA) dispenser. After the assay plates were incubated at 37 C and 5% CO2 for 5 h, 23 nL of compounds dissolved in DMSO, positive controls or DMSO only was transferred to the assay plate by a Pintool station (Kalypsys, San Diego, CA). The assay plates were incubated at 37C for 16 h. After 1 uL of LiveBLAzerTM B/G FRET substrate was added using a Bioraptr Flying Reagent Dispenser (FRD) workstation (Beckman Coulter, Indianapolis, IN), the plates were incubated at room temperature for 2 h, and fluorescence intensity was measured by an Envision plate reader (PerkinElmer, Shelton, CT). For cell viability readout that measures cytotoxicity, 4uL/well of CellTiter-Glo reagent was added into the assay plates using a Bioraptr FRD. After 30 min incubation at room temperature, the luminescence intensity in the plates was measured using a ViewLux plate reader (PerkinElmer).
Potency is the fitted concentration of half-maximal effect.

**Q.** With COc1ccc(C=O)cc1OC as the compound, how does the Potency read?
**A.** inactive

**Q.** For COP(=S)(OC)Oc1ccc(S(=O)(=O)N(C)C)cc1, which Potency is on record?
**A.** inactive

**Q.** With CC[n+]1c(-c2ccccc2)c2cc(N)ccc2c2ccc(N)cc21 as the compound, how does the Potency read?
**A.** 614 nM (active)

**Q.** For OC(c1ccc(Cl)cc1)(c1cncnc1)c1ccccc1Cl (stereo not given), which Potency is on record?
**A.** inactive

**Q.** For CCOP(=S)(OCC)SCSC(C)(C)C, which Potency is on record?
**A.** inactive

**Q.** For CCCCOCCOC(C)=O, which Potency is on record?
**A.** inactive

**Q.** Which Potency does the source give for Clc1cccc(C(Cl)(Cl)Cl)n1 here?
**A.** inactive

**Q.** Which Potency does the source give for CC1(C)C(C(=O)OC(C#N)c2cccc(Oc3ccccc3)c2)C1(C)C (stereo not given) here?
**A.** inactive

**Q.** With Cl as the compound, how does the Potency read?
**A.** inactive

**Q.** For O=NN(c1ccccc1)c1ccccc1, which Potency is on record?
**A.** inactive

**Q.** For CCC1(c2ccc(N)cc2)CCC(=O)NC1=O (stereo not given), which Potency is on record?
**A.** inactive

**Q.** With CCOC(=O)c1ccccc1N as the compound, how does the Potency read?
**A.** inactive

**Q.** Which Potency does the source give for CC1CC(=O)O1 (stereo not given) here?
**A.** inactive

**Q.** Which Potency does the source give for [Cl-].[Cl-].[Cl-].[Fe+3] here?
**A.** inactive

**Q.** For CN(C)P(=O)(N(C)C)N(C)C, which Potency is on record?
**A.** inactive

**Q.** With Oc1ccc(Cl)cc1Cc1ccccc1 as the compound, how does the Potency read?
**A.** 60.5 µM (active) and inactive

**Q.** Which Potency does the source give for N#Cc1cccnc1 here?
**A.** inactive

**Q.** For COP(=O)(NC(C)=O)SC (stereo not given), which Potency is on record?
**A.** inactive

**Q.** Which Potency does the source give for CC(O)CN(CC(C)O)CC(C)O (stereo not given) here?
**A.** inactive

**Q.** Which Potency does the source give for c1ccc(C2CO2)cc1 (stereo not given) here?
**A.** inactive

**Q.** For N#CC(c1ccccc1)c1ccccc1, which Potency is on record?
**A.** inactive

**Q.** Which Potency does the source give for COP(=S)(OC)Oc1ccc(Sc2ccc(OP(=S)(OC)OC)cc2)cc1 here?
**A.** inactive

**Q.** With CCOP(=S)(OCC)OP(=S)(OCC)OCC as the compound, how does the Potency read?
**A.** inactive

**Q.** With Cn1c(-c2ccccc2)cc(-c2ccccc2)[n+]1C as the compound, how does the Potency read?
**A.** inactive

**Q.** Which Potency does the source give for C[N+](C)(C)CC(=O)[O-] here?
**A.** inactive

**Q.** For O=C(O)CF, which Potency is on record?
**A.** inactive

**Q.** For CCCCOC(=O)COC(=O)c1ccccc1C(=O)OCCCC, which Potency is on record?
**A.** inactive

**Q.** Which Potency does the source give for CC(C)=CC1C(C(=O)OCN2C(=O)C3=C(CCCC3)C2=O)C1(C)C (stereo not given) here?
**A.** inactive

**Q.** Which Potency does the source give for Brc1ccc(Br)cc1 here?
**A.** inactive

**Q.** Which Potency does the source give for N#Cc1nn(-c2c(Cl)cc(C(F)(F)F)cc2Cl)c(N)c1S(=O)C(F)(F)F (stereo not given) here?
**A.** inactive

**Q.** With [CH3][Sn]([Cl])([Cl])[Cl] as the compound, how does the Potency read?
**A.** inactive

**Q.** For CC(C)(c1ccccc1)c1ccc(O)c(C(C)(C)c2ccccc2)c1, which Potency is on record?
**A.** 54900 nM (active)

**Q.** With CN(C)c1nc(=O)n(C2CCCCC2)c(=O)n1C as the compound, how does the Potency read?
**A.** inactive

**Q.** For CC(C)=CC1C(C(=O)OCc2cccc(Oc3ccccc3)c2)C1(C)C (stereo not given), which Potency is on record?
**A.** inactive

**Q.** For NN=C(N)N, which Potency is on record?
**A.** inactive

**Q.** Which Potency does the source give for NC(=O)CN1CCCC1=O here?
**A.** inactive

**Q.** Which Potency does the source give for Cc1cc(Cl)ccc1N=CN(C)C here?
**A.** inactive

**Q.** With CNC(=O)CSP(=S)(OC)OC as the compound, how does the Potency read?
**A.** inactive

**Q.** With CCCCC(C#N)(Cn1cncn1)c1ccc(Cl)cc1 (stereo not given) as the compound, how does the Potency read?
**A.** inactive

**Q.** For C=CC(Cl)CCl (stereo not given), which Potency is on record?
**A.** inactive
